According to PubChem BioAssay (Tox21):
Values without a mark were called inactive. Entries that show only a call come without a potency. Calls of active or inactive are those of the source. The call rests on the fitted dose curve.

Molecular target: Muscarinic acetylcholine receptor M1 (Homo sapiens) (UniProt P11229)
Assay: Cholinergic receptor muscarinic 1 (CHRM1) small molecule agonists, cell-based qHTS assay (AID 1963589); further: nearly all actives have a fitted effect of over 35% in size
Conditions: CHRM1-CHO cells, agonist mode, calcium flux fluorescence; series mostly up to 76.8 µM
Excerpt: National Center for Advancing Translational Sciences [NCATS]
Division of Preclinical Innovation [DPI]
U.S. Environmental Protection Agency [EPA]
National Institutes of Environmental Health Sciences [NIEHS]
National Toxicology Program [NTP]
U.S. Food and Drug Administration [FDA]
The CHRM1 is a muscarinic receptor. This receptor plays a crucial role in learning and memory processes and has long been identified as a promising therapeutic target for the improvement of cognitive decline in Alzheimer's disease (AD). The CHRM1-CHO cell line stably expressing human muscarinic acetylcholine receptor M1 (CHRM1) can be used for screening agonists and antagonists of interactions between CHRM1 and its ligands. The CHRM1-CHO Calcium Flux Assay is a homogeneous fluorescence-based assay for detecting the intracellular calcium level using FDSS kinetic plate reader system.
CHRM1-CHO cells were dispensed at 1000 cells/3uL/well in 1536-well black-clear bottom plates using a Multidrop Dispenser. After the assay plates were incubated at a 37 C/5% CO2 incubator for 18 h, 3 uL of Dye Loading Buffer was transferred to the assay plate by a Flying Reagent Dispenser. The assay plates were incubated at 37 C for 1h. For agonist mode, 23 nL of compounds dissolved in DMSO, positive controls or DMSO only was transferred to the assay plate by a pin tool. […] Each test compound was measured at 15 concentrations in three independent runs.
Potency means the concentration at half of the fitted maximal effect.

Muscarinic acetylcholine receptor M1 (Homo sapiens), sequence (P11229 whole entry, looked up): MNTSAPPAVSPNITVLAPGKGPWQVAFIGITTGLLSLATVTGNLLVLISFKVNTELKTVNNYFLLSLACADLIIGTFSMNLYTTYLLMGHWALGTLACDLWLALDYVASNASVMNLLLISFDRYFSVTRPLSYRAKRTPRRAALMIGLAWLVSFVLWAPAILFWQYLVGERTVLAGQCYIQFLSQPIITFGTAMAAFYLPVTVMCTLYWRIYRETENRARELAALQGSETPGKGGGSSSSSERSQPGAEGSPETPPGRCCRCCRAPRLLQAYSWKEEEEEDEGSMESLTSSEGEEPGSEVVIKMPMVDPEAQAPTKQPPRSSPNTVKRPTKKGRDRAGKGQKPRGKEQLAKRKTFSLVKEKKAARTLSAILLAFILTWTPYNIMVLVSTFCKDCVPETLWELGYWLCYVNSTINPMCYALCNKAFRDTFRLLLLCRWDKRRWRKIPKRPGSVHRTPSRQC

SMILES | Potency | activation
C=C(C)[C@@H]1CC[C@@H](C)C[C@@H]1O | inactive | 
CCOC(=S)SSC(=S)OCC | inactive | 
NS(=O)(=O)c1ccccc1Cl | inactive | 
CC(=O)O[C@@H]1C[C@@H]2CC[C@@]1(C)C2(C)C | inactive | 
c1ccc(CSCc2ccccc2)cc1 | inactive | 
COC(=O)c1cc(Cl)ccc1NS(=O)(=O)C(F)(F)F | inactive | 
Nc1ccc(N=Nc2ccccc2)c(N)n1 | inactive | 
CCCCc1ncc(/C=C(\Cc2cccs2)C(=O)O)n1Cc1ccc(C(=O)O)cc1 | inactive | 
CC/C=C/CCO | inactive | 
CCC(C)c1ccccc1 (stereo not given) | inactive | 
Cc1ccc(C(C)c2ccc(C)c(C)c2)cc1C | inactive | 
NC(=S)Nc1cccc2ccccc12 |  | 0.152% [at 6.97 µM]
O=C1NC2NC(=O)NC2N1 (stereo not given) | inactive | 
CC(C)CCCCCOC(=O)CCS | inactive | 
C=CCOCC(CC)(CO)COCC=C | inactive | 
CC(C)CCCCCCc1ccc(O)cc1 | inactive | 
CN1CCCC1 | inactive | 
CCN(CC)CCN | inactive | 
C[Si](C)(C)Cl | inactive | 
CCN[C@H]1CN(CCCOC)S(=O)(=O)c2sc(S(N)(=O)=O)cc21 | inactive | 

SMILES | Potency | activation
CCOC(OCC)C(=O)c1ccccc1 | inactive | 
COC(=O)c1ccc2cc(C(=O)OC)ccc2c1 |  | 0.0556% [at 15.8 µM]
CCCCOC(=O)CCS | inactive | 
CCCCCCCCCCCCC(=O)O | inactive | 
NCCCN1CCN(CCCN)CC1 | inactive | 
C=COCCCC | inactive | 
Cc1nc(-c2ccc3c(c2)CCN(CCC2CCC(NC(=O)/C=C/c4ccc(F)cc4)CC2)CC3)no1 (stereo not given) | inactive | 
CCCCCCCCC1CCC(=O)O1 (stereo not given) | inactive | 
CC1OC1C1CCC2(C)OC2C1 (stereo not given) | inactive | 
C1CCC2OC2C1 (stereo not given) | inactive | 
CC(=O)CC(=O)Nc1ccc2[nH]c(=O)[nH]c2c1 | inactive | 
C=C1C[C@]23C[C@@]1(O)CC[C@H]2[C@@]12C=C[C@H](O)[C@@](C)(C(=O)O1)[C@H]2[C@@H]3C(=O)O | inactive | 
C=CCCCCCCCCCCCC | 245 nM (active) | 
COc1cc(C(=O)N2CCCCCCC2)cc(OC)c1OC | inactive | 
COc1ccc(C(=O)CC(=O)c2ccc(C(C)(C)C)cc2)cc1 | inactive | 
O=C1CCCc2ccccc21 | inactive | 
CCCCCCCCCOS(=O)(=O)O | inactive | 
CCCCOC(=O)CCCCCCCC(=O)OCCCC | inactive | 
COc1cc(N)c(Cl)cc1C(=O)NC1CCN(Cc2ccccc2)CC1 | inactive | 
ON=C1CCCCC1 | inactive | 
